Test [1] concerns the target Lysosomal acid glucosylceramidase (Homo sapiens) (UniProt P04062). Nature of the test: Glucocerebrosidase-p2 (AID 348; in the data active = potency below about 10 µM; note: potency is the fitted concentration of half-maximal effect). The conditions noted are these: purified GBA, blue fluorogenic substrate, 40 min. Summed up: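 Normal human glucocerebrosidase (0.2 nM) with blue fluorogenic substrate (80 uM final) in citrate/phosphate pH 5.9 with 10mM sodium taurocholate, 0.01% tween-20; 40 min RT, NaOH/glycine stop; fluorescence Ex 365/Em 440; AC50 from a titration from 0.6 nM upwards.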

Test [2] can be described thus: AP1 Signaling Pathway (AID 357). Note: % is set by controls: 0 for no effect and ±100 for the full control effect. The note with it: ME-180 AP-1-bla reporter, EGF-induced, beta-lactamase ratio, 5 h; at 7.69 µM (top of the series) unless noted. In short, it runs like this: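 A ratiometric CCF4 readout (405 nm excitation; 460 and 530 nm emission) quantified AP-1-driven beta-lactamase in ME-180 cells after 5 h with compound and EC50 EGF; AC50 values were derived for activators and inhibitors.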

For test [3], the target named is Cytochrome P450 1A2 (Homo sapiens) (UniProt P05177). Nature of the test: p450-cyp1a2 (AID 410; calls by dose curve; note: potency is the fitted concentration of half-maximal effect). The note with it: recombinant CYP1A2, luciferin-ME demethylation, luminescence; series mostly up to 11.4 µM. Summed up: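 O-Demethylation of luciferin 6' methyl ether by human CYP1A2 is monitored as luciferase luminescence. Substrate sits at Km (100uM); enzyme is 20nM. Values are scaled to 57 uM furafylline as maximal inhibition.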
Chain of Cytochrome P450 1A2 (Homo sapiens) (P05177 whole entry, looked up): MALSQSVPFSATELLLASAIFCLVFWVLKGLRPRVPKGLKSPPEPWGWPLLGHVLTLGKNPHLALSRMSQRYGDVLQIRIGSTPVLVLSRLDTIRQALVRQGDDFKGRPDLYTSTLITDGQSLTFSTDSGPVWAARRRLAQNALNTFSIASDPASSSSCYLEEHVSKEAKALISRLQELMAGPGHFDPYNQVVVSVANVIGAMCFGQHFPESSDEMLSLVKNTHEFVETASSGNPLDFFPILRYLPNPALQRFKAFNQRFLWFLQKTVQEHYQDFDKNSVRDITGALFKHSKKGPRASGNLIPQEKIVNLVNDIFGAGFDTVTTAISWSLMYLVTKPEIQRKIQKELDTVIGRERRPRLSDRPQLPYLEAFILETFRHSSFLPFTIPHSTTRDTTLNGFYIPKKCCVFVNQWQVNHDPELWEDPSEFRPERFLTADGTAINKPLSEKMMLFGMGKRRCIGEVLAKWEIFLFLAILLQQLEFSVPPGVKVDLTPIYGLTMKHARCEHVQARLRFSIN

Test [4] is described as follows: NFAT Signaling Pathway (AID 444).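 Note: carbachol stimulus at about its EC50 of 1 µM final; % is set by controls: 0 for no effect and ±100 for the full control effect.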 The note with it: Jurkat NFAT-bla M1, carbachol, beta-lactamase ratio, 5 h; at 7.69 µM (top of the series) unless noted. In short, it runs like this: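 Read-out: CCF4 FRET ratio (460 nm/530 nm) after 1 h RT dye loading, used for %activity and AC50 from titration series. Cells: Jurkat NFAT-β-lactamase/M1 line, treated with compound plus 1 uM carbachol for 5 h, 37 °C.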

The nature of test [5]: Stat Signaling Pathway (AID 446).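 Note: ME-180 cervical cancer cells given 40 pM IL-6 alongside compound; SIE-controlled beta-lactamase reporter measured as 460/530 nm FRET emission ratio; % is set by controls: 0 for no effect and ±100 for the full control effect.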 The note with it: ME-180 (cervical carcinoma) SIE beta-lactamase reporter, IL-6 stimulated, 5 h; at 7.69 µM (top of the series) unless noted. Summed up: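 Normalization used AC90 stimulation (300 pM IL-6) and AC90 inhibition (125 nM pan-JAK inhibitor at 40 pM IL-6). The underlying signal is SIE-driven beta-lactamase in ME-180 cells after 5 h IL-6 exposure with compound.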

The target of test [6] is Glucocorticoid receptor (Homo sapiens) (UniProt P04150). Nature of the test: GR-GFP Redistribution (AID 450;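 active = compounds whose dose series gives a full or clear partial fitted curve of increased nuclear translocation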; note: potency is the fitted concentration of half-maximal effect). The conditions noted are these: U2OS GR-GFP nuclear translocation, laser cytometry, 2 h.
Chain of Glucocorticoid receptor (Homo sapiens) (P04150 whole entry, looked up, the tested form may be a part): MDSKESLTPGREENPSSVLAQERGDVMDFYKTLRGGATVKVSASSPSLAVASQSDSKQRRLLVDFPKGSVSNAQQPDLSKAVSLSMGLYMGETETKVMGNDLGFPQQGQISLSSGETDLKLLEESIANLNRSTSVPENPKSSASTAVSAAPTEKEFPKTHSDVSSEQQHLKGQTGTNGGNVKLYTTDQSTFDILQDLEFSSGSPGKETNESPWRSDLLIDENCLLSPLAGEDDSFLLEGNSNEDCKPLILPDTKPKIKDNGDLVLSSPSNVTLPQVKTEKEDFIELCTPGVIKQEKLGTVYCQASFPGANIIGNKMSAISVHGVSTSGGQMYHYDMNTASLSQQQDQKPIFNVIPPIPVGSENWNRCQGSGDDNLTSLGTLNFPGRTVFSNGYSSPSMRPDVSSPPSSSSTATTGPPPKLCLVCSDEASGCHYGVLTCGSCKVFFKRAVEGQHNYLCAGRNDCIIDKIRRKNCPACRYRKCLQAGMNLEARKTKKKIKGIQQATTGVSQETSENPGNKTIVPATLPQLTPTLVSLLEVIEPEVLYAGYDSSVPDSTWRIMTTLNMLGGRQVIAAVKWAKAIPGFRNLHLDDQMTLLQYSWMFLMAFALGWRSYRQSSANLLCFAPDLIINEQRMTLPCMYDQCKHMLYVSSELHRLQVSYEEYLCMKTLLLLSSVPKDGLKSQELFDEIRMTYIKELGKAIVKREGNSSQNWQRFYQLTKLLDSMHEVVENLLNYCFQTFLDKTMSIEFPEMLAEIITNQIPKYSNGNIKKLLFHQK
Test [7] has the same target. Nature of the test: GR-EFC Redistribution (AID 451; calls by dose curve; note: potency is the fitted concentration of half-maximal effect). The note with it: CHO-K1 GR-EFC translocation, beta-gal luminescence, 2 h. In short, it runs like this: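 Translocation of GR-ED fusion to nuclear EA restores b-gal, read by luminescence after 1 h room-temperature detection. Engineered CHO-K1 biosensor cells, 1,000/well, exposed 2 h at 37 C to titrations up to 46 uM final.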

Test [8] addresses Mitogen-activated protein kinase 10 (Mus musculus) (UniProt Q61831). Nature of the test: JNK3 AlphaScreen Assay (AID 530).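 Note: kinase came from lysate of stimulated human HepG2 cells; signal reports phosphorylation of biotinylated GST-cJun 1-79 at Ser73 with 10 µM ATP; % is set by controls: 0 for no effect and ±100 for the full control effect.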 The note with it: JNK3 lysate, c-Jun phosphorylation; series mostly up to 11.4 µM. In short, it runs like this: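 qHTS titrations with 15 min compound pre-incubation before adding ATP (10 uM final). Read-out: AlphaScreen of Ser73-phosphorylated biotin-GST-cJun using HepG2 lysate JNK3 activated by IL-1β and TNFα.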
On the technique in general: Bead proximity is the source of the signal in Alpha formats.

Test [9] concerns the target 3',5'-cyclic-AMP phosphodiesterase 4B (Homo sapiens) (UniProt Q07343). Nature of the test: qHTS Assay for Inhibitors of PDE-IV (AID 607; active = well fitted activation curve with a large enough effect in the main read-out, with a control signal flat, not every such curve was filed as active; note: % of control where 0% means no effect). The conditions noted are these: HEK293 ACTOne CNG channel cells, membrane potential fluorescence; series mostly up to 22.9 µM. In short, it runs like this: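 HEK293 ACTOne cells with CNG channel (1000/well), endogenous PDE4; membrane potential dye, compounds up to 22.9 uM final. Fluorescence Ex 535/Em 590; RO 20-1724 (100 uM final) as reference.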
Background: Quantitative high-throughput screening tests each substance at several concentrations.

A number with no mark means an inactive call. Results filed as inconclusive are left out. Active and inactive are the calls of the source. Unless noted, calls come from the whole dose curve; as a rule, active = well fitted curve in either direction with a large enough effect (not every such curve was filed as active); inconclusive = small, poorly fitted or top-dose-only effect, or another doubt; inactive = flat fitted curve, though single readings scatter.

Chain of 3',5'-cyclic-AMP phosphodiesterase 4B (Homo sapiens) (Q07343 whole entry, looked up): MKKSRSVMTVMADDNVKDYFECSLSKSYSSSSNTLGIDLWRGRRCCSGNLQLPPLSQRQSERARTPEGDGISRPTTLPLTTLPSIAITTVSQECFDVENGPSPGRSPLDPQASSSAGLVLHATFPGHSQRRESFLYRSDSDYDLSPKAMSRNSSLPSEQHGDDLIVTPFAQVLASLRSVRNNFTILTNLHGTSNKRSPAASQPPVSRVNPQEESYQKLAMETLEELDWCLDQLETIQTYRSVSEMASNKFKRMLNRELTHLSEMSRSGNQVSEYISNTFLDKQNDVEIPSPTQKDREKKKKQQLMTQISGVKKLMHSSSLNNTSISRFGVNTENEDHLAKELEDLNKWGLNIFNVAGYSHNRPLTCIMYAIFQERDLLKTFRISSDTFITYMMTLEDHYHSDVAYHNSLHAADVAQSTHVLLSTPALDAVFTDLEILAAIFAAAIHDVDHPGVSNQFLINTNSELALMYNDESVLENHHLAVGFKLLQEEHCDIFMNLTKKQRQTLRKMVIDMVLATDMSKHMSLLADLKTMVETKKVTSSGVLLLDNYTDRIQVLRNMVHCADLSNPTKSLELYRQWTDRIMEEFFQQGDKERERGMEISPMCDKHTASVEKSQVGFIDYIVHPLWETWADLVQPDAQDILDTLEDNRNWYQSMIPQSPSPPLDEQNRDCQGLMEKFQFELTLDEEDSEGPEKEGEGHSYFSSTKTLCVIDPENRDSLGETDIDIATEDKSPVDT
Chain of Lysosomal acid glucosylceramidase (Homo sapiens) (P04062 whole entry, looked up): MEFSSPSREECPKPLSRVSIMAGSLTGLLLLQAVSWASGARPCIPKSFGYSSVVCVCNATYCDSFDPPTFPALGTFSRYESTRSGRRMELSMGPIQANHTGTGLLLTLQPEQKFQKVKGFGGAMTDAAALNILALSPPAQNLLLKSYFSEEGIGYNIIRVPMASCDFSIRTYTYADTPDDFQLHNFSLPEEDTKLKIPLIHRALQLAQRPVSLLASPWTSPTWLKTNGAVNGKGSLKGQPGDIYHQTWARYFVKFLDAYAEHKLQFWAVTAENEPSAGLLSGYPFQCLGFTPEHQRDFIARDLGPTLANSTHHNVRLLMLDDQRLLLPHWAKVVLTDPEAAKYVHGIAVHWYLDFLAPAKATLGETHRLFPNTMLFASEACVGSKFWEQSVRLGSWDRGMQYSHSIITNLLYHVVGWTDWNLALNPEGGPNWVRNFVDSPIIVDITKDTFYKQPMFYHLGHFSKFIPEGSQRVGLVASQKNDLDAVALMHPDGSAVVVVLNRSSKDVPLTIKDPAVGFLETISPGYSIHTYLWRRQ

In the case of `O=C(O)C[C@H](Cc1ccccc1Cl)C(=O)O`, the Potency in test [1] was greater than 11.4 µM; in test [6], greater than 46 µM; in [7], greater than 9.22 µM. Also, the activity change, negative = inhibition is -0.0824% in test [2] and -7.65% in [4]. Besides, the Potency entry in test [3], in [8] and in [9] was “inactive” in each case. The activity, negative = inhibition in [5] is 13.9%.

With `O=C(O)[C@@H]1CCCN1Cc1c[nH]c2ccccc12`, the Potency was greater than 11.4 µM in [1], greater than 46 µM in test [6] and greater than 9.22 µM in [7]. For the same compound, the activity change, negative = inhibition was 6.54% in test [2] and 6.95% in [4]. Besides, the Potency entry in [3], in test [8] and in [9] was “inactive” throughout. In addition, the activity, negative = inhibition in test [5] was 3.95%.

Regarding `Cc1cc([N+](=O)[O-])c(C)c(Br)c1C`, the Potency in test [1] was greater than 11.4 µM; in test [3], 1 µM (active); in [6], greater than 46 µM; in test [7] it was greater than 9.22 µM. For the same compound, the activity change, negative = inhibition in [2] was 3.15%; in test [4], -7.3%. Also, in test [5], the activity, negative = inhibition is 6.97%. Besides, the Potency entry in test [8] and in test [9] was “inactive” throughout.

With `Cn1c(=O)c2[nH]c(/N=N\N3CCN(CCO)CC3)nc2n(C)c1=O`, the values for the Potency in test [1], in test [6] and in test [7] were greater than 11.4 µM, greater than 46 µM and greater than 9.22 µM, respectively. For the same compound, the results for the activity change, negative = inhibition in test [2], in test [3] and in [4] were 6.96%, -14.7% [at 2.29 µM] and 7.64%, respectively. The activity, negative = inhibition in [5] was 11.6%. The Potency entry in test [8] and in [9] was “inactive” each time.

For the compound `O=C(O)[C@@H]1[C@@H](C(=O)Nc2ccccc2)[C@@H]2C=C[C@@H]1O2`, the Potency in test [1] was greater than 11.4 µM; in [6], greater than 46 µM; in [7] it was greater than 9.22 µM. Also, the activity change, negative = inhibition is 3.5% in [2], -18.1% [at 2.29 µM] in [3] and 8.21% in test [4]. The activity, negative = inhibition in test [5] was -5.22%. Also, the Potency entry in [8] and in test [9] was “inactive” in each case.

For the compound `O=c1[nH]cc(CS(=O)(=O)Cc2c[nH]c(=O)[nH]c2=O)c(=O)[nH]1`, the Potency in test [1] is greater than 11.4 µM; in test [6] it was greater than 46 µM; in test [7], greater than 9.22 µM. In addition, the activity change, negative = inhibition in [2] was -0.933%; in [4], 1.47%. The Potency entry in test [3], in test [8] and in [9] was “inactive” throughout. Also, the activity, negative = inhibition in [5] was 0.704%.

Regarding `O=c1[nH]c(=S)[nH]c2c1CN(CCCN1CCOCC1)CN2`, the Potency in test [1] was greater than 11.4 µM; in test [6], greater than 46 µM; in test [7], greater than 9.22 µM. Moreover, the figures for the activity change, negative = inhibition in test [2], in test [3] and in test [4] were 3.35%, -13.5% [at 2.29 µM] and 4.33%, respectively. Moreover, the activity, negative = inhibition in [5] was 4.09%. For the same compound, the Potency result in [8] and in test [9] was “inactive” throughout.

As for `O=c1c[n+](CC[n+]2cc(=O)o[nH]2)[nH]o1`, the Potency in test [1] is greater than 11.4 µM; in test [3], 2.51 µM (active); in [6], greater than 46 µM; in [7] it was greater than 9.22 µM. Also, the activity change, negative = inhibition was 2.98% in test [2] and 12.3% in test [4]. The activity, negative = inhibition in test [5] was 4.21%. In addition, the Potency result in test [8] and in test [9] was “inactive” throughout.

Turning to `O=C(O)c1nnsc1COCc1ccccc1`, the Potency in test [1] was greater than 11.4 µM; in test [6], greater than 46 µM; in test [7] it was greater than 9.22 µM. In addition, the activity change, negative = inhibition was 6.35% in test [2] and 6.97% in test [4]. Further, the Potency result in test [3], in test [8] and in test [9] was “inactive” throughout. Besides, the activity, negative = inhibition in test [5] is 12.4%.

As to `[O-][N+]1(CC[N+]2([O-])CCCCC2)CCCCC1`, the Potency in test [1] was greater than 11.4 µM; in test [6], greater than 46 µM; in [7] it was greater than 9.22 µM. Besides, the values for the activity change, negative = inhibition in [2] and in test [4] were -8.89% and 2.18%, respectively. Moreover, the Potency entry in [3], in test [8] and in test [9] was “inactive” each time. In [5], the activity, negative = inhibition is -8.8%.

With `CCC(C)(C)c1ccc(Oc2cccc(C(=O)O)c2)cc1`, the Potency is greater than 11.4 µM in test [1], greater than 46 µM in [6] and greater than 9.22 µM in test [7]. The activity change, negative = inhibition in test [2] was -11.1%; in [4] it was -3.61%. In addition, the Potency entry in test [3], in test [8] and in [9] was “inactive” in each case. Moreover, the activity, negative = inhibition in [5] is -0.214%.

Consider `C[C@@](N)(Cc1c[nH]c2ccccc12)C(=O)O`, for which the Potency in [1] was greater than 11.4 µM; in test [6], greater than 46 µM; in test [7] it was greater than 9.22 µM. In addition, the activity change, negative = inhibition in test [2] was 13.6%; in [4], -4.57%. Further, the Potency entry in test [3], in test [8] and in test [9] was “inactive” each time. Besides, the activity, negative = inhibition in [5] was 10.9%.

For the compound `CN(C)Cc1cc(C(C)(C)C)ccc1-c1ccc(C(C)(C)C)cc1CN(C)C`, the figures for the Potency in [1], in [6] and in [7] were greater than 11.4 µM, greater than 46 µM and greater than 9.22 µM, respectively. Besides, the figures for the activity change, negative = inhibition in test [2], in test [3] and in test [4] were 4.9%, -17.9% [at 2.29 µM] and 5.47%, respectively. The activity, negative = inhibition in test [5] was 1.89%. In addition, the Potency entry in test [8] and in [9] was “inactive” each time.

As for `C[C@](O)(c1ccccc1)c1nccc2ccccc12`, the results for the Potency in test [1], in test [6] and in test [7] were greater than 11.4 µM, greater than 46 µM and greater than 9.22 µM, respectively. Further, the activity change, negative = inhibition was -0.483% in test [2] and 3.41% in test [4]. In addition, the Potency result in test [3], in test [8] and in test [9] was “inactive” throughout. Moreover, in test [5], the activity, negative = inhibition was -8.29%.

The values are drawn from PubChem BioAssay (NCATS).
